# Test results as given in article PMC4336329 (PLoS ONE, 2015).
# Out of some 310,000 compounds screened, about 14,000 (4.5%) showed an effect of 50% or more. Effects have a minus sign here. The list comes from a sample in which strong results are over-represented; it also holds similar structures and randomly drawn compounds.
# Target: human ether-à-go-go-related gene (hERG) potassium channel (human, UniProt Q12809)
# Assay: primary screen, population patch clamp on CHO cells stably expressing hERG; higher = less effect of the substance
# 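Further: peak tail current of the secondary pulse compared with the same well before compound.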
# human ether-à-go-go-related gene (hERG) potassium channel, sequence (Q12809 whole entry, looked up): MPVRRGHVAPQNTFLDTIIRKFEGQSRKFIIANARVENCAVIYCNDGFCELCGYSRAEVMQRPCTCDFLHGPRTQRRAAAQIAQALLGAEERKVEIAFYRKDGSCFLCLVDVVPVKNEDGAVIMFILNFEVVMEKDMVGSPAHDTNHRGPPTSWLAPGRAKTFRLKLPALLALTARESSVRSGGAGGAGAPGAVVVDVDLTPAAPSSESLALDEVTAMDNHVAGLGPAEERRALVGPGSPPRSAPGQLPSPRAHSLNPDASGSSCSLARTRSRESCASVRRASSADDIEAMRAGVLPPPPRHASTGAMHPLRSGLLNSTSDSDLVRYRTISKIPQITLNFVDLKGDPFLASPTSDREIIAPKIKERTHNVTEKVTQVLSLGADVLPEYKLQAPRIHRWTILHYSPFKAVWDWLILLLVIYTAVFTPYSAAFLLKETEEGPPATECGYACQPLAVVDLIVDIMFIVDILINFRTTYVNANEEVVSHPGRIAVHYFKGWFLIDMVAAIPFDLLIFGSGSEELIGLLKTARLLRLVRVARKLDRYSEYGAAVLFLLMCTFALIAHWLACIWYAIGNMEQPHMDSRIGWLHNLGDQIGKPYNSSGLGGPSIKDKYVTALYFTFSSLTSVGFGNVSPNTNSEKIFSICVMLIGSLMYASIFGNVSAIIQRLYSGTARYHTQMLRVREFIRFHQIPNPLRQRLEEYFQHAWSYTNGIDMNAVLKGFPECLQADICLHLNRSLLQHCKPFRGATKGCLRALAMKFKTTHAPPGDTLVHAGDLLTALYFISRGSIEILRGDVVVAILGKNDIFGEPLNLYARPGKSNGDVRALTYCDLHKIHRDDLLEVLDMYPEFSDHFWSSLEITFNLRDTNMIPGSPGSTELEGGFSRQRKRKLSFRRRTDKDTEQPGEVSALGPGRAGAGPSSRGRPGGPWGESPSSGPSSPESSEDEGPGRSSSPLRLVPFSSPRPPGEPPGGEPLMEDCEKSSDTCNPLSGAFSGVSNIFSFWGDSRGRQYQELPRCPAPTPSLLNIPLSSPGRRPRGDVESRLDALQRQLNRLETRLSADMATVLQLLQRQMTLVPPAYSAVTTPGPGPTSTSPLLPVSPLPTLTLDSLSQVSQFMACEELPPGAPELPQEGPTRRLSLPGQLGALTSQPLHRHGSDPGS
row,Structure (SMILES),"hERG current change (%, negative = inhibition) at 10uM [%]"
1,Cc1ccc(-n2c(SCC(=O)Nc3ccc4cn[nH]c4c3)nnc2-c2ccco2)cc1,-62.4
2,Cc1ccc(S(=O)(=O)N[C@H](C(=O)N2CCC(C(=O)N[C@@H](CC(=O)O)C(=O)O)CC2)C(C)C)cc1,24.9
3,Cc1ccc(OC(=O)c2cncc(Br)c2)c(C)c1,16
4,COc1cc(C2C(C#N)=C(N)Oc3cc(N(C)C)ccc32)cc2c1OCO2 (stereo not shown),-6.32
5,Cc1onc(-c2ccccc2)c1C(=O)N1CCN(S(=O)(=O)c2ccc3c(c2)OCCO3)CC1,-17.2
6,CCOC(=O)/C(C#N)=C\C=C1C=CN(C)C=C1,0.0919
7,CCOc1ccc(-c2c(C(=O)N/N=C/c3sccc3C)nnn2-c2nonc2N)cc1,19.7
8,O=C(O)Cn1c(=O)c2c3c(sc2n(Cc2ccc(F)cc2)c1=O)CCCC3,17.9
9,CS(=O)(=O)N1CCC(C(=O)Nc2cccc(C(F)(F)F)c2)CC1,-14.2
10,Cc1c(C)n(CCCN(C)C)c2ncnc(Nc3ccc(F)cc3)c12,-50.8
11,Cc1coc2cc3oc(=O)c(CCC(=O)NCCCn4ccnc4)c(C)c3cc12,-41.4
12,CC1(C)CC(=O)C2=C(C1)OC1=C(C(=O)CC(C)(C)C1)C2c1ccc(O)c([N+](=O)[O-])c1,14
13,CCCCCCCNC(=O)C1(CC2CC(c3ccc(Cl)cc3)=NO2)CCN(C(=O)c2ccccc2)CC1 (stereo not shown),-15.8
14,COc1ccc(NC(=O)c2ccccc2Cl)cc1NC(=O)CN1CCOCC1,-5.99
15,CCC(C)NC(=O)CSc1nc2ccsc2c(=O)n1-c1ccc(OC)cc1 (stereo not shown),-3.72
16,COc1cc2c(cc1OC)C(C)N(C(=O)CCN1C(=O)C3C4C=CC(C4)C3C1=O)CC2 (stereo not shown),16
17,CCn1c(=O)c(C(=O)Nc2ccccc2F)c(O)c2ccccc21,17.2
18,Cc1ccc(-c2nc3ccc([N+](=O)[O-])cc3[nH]2)cc1,-3.49
19,Cl.OC(COCc1ccccc1)CN1CCCCC1 (stereo not shown),6.73
20,O=C(COC(=O)CC1CC2CCC1C2)NC(=O)NCc1ccco1 (stereo not shown),-4.89
21,CCCC(=O)NCc1cc(-c2nn(C)c(=O)c3ccccc23)ccc1OC,7.01
22,COc1cc2[nH]c3c(N4CCN(c5ccccn5)CC4)ncnc3c2cc1OC,13.1

row,Structure (SMILES),"hERG current change (%, negative = inhibition) at 10uM [%]"
1,NNC(=O)c1n[nH]c2c1CC(C1CCCCC1)CC2 (stereo not shown),10.8
2,Cc1ccccc1S(=O)(=O)Cc1ccc(C(=O)NC2CCCCC2)o1,-1.84
3,Cc1ccc(NC(=O)COc2ccc(-n3ccnc3)cc2)cc1Cl,-33.6
4,COc1cc(OC)c(C(=O)Nc2ccncc2)cc1OC,7.83
5,COc1ccc(-n2c(=S)[nH]c3ncccc3c2=O)cc1,7.98
6,CC(=O)N1CCC2(CC1)C/C(=N\NC(=S)Nc1ccccc1F)c1cc(O)ccc1O2,-69
7,NC(=O)c1cc([N+](=O)[O-])ccc1N1CCCCC1,-17.2
8,COc1cc(CN2CCN(S(=O)(=O)c3ccccc3)CC2)cc(OC)c1OC.O=C(O)C(=O)O,-5.31
9,CCOc1ccc(-n2c(SCC(N)=O)nnc2-c2ccco2)cc1,-1.15
10,CCOC(=O)C1=C(CN2CCN(C(=O)c3ccco3)CC2)NC(=O)NC1c1ccc(OC)cc1 (stereo not shown),-64.9
11,COC(=O)C(NC(=O)c1ccco1)(Nc1nc(C2CC2)cs1)C(F)(F)F (stereo not shown),11.7
12,BrCC(Br)C1CCC(Br)C(Br)C1 (stereo not shown),20.6
13,Cc1ccc(CN2CCN(Cc3ccc4ncccc4c3)CC2CCO)cc1 (stereo not shown),-58.9
14,Cc1ccc(SCc2nc3ccccc3n2CC(=O)Nc2ccc(Cl)cc2)cc1,-8.31
15,O=C(CCNC(=O)C1CCN(S(=O)(=O)c2ccc(F)cc2)CC1)Nc1nccs1,15.5
16,COc1ccc(OC)c(Nc2nc(NCc3ccco3)c3ccccc3n2)c1.Cl,-12.2
17,CS(=O)(=O)N1N=C(c2ccc3nccnc3c2)CC1c1ccccc1 (stereo not shown),-7.62
18,O=C(c1ccc(OC2CCN(Cc3ccccn3)CC2)cc1)N1CCCCCC1,-14.9
19,CCOC(=O)C(=O)Nc1nc(-c2ccccc2)c(-c2ccccc2)o1,-32.1
20,O=C(Nc1ccccc1)C1CCN(C(=O)c2ccc(Br)cc2)CC1,-59.3
21,CN(C)c1nc2c(c(=O)[nH]c(=O)n2C)n1CCCc1ccccc1,-19.1
22,CN(Cc1ccccc1)C(=O)COC(=O)C1CCN(S(=O)(=O)c2cccs2)CC1,-53.4

row,Structure (SMILES),"hERG current change (%, negative = inhibition) at 10uM [%]"
1,Cc1cccn2c(=O)c3cc(C(=O)NC4CCCC4)n(C)c3nc12,1.13
2,COc1ccc(C2=Nn3c(nnc3-c3cccnc3)SC2)cc1OC,-61.8
3,CCOCCCn1c(=NC(=O)c2ccc(OC)c(OC)c2)c(C#N)cc2c(=O)n3cccc(C)c3nc21,-63.4
4,Cc1nn(C(C)C(=O)NCCN2CCCCCC2)c(=O)c2nn(-c3ccccc3)c(C)c12 (stereo not shown),21.6
5,c1ccc(CNc2ncnc3sc4c(c23)CCCC4)nc1,-27.4
6,COc1ccc(-c2ccc(-c3noc(-c4ccccc4C)n3)c(OC)n2)cc1,6.35
7,COc1ccc(C(=O)CSc2nnc(-c3cccnc3)n2Cc2ccco2)cc1,-42.9
8,CCN(CC)S(=O)(=O)c1cccc(C(=O)Nc2ccccc2)c1,-28
9,CN(CC1CCCN(CCc2cccc(C(F)(F)F)c2)C1)C(=O)c1ccco1 (stereo not shown),-69.2
10,Cc1cc(NC(=O)CCC(=O)N(Cc2ccc(F)cc2)C(C(=O)NC2CCCC2)c2ccco2)no1 (stereo not shown),0.819
11,CC(C)NS(=O)(=O)c1ccc(CCC(=O)N2CCc3ccccc3C2)cc1,-11.9
12,COc1ccc(OCC(=O)Nc2cc(NC(=O)c3ccco3)ccc2OC)cc1,5.23
13,Cc1cc2oc3ccc(NCCCn4ccnc4)cc3c(=O)c2cc1C,6.32
14,Cc1ccc2c(c1)CCCN2C(=O)c1ccc2c(c1)OCO2,-4.53
15,Cc1ccc(SC[C@H](C)CN2CC[C@H](NC(=O)OCc3ccccc3)CCC2=O)cc1,-41.6
16,C[C@H](NS(=O)(=O)c1ccc(Cl)c(Cl)c1)C(=O)OCc1cc(=O)n2cc(Br)ccc2n1,-63.4
17,CC(=O)Nc1ccc(S(=O)(=O)N2CCN=C2SCc2ccc(C)cc2)cc1,-12
18,O=C1NC(=O)C(CCc2ccncc2)(CCc2ccncc2)C(=O)N1Cc1ccc(F)cc1,-76.6
19,CCn1c(COc2ccc(=O)n(-c3ccccc3)n2)nnc1SCC(=O)OC,9.02
20,Cc1cccc(C)c1OCCCCN1CCCCC1.O=C(O)C(=O)O,-11.8
21,Cc1noc(C)c1COc1ccccc1C(=O)N1CCN(S(=O)(=O)c2ccccc2F)CC1,-19.2
22,Cc1ccc(C(=O)NC(C)CCc2ccccc2)cc1[N+](=O)[O-] (stereo not shown),-13.9

row,Structure (SMILES),"hERG current change (%, negative = inhibition) at 10uM [%]"
1,CC1=C(/C=C/c2ccccc2)CCN(C)C1.Cl,-24.6
2,Cn1c(Cc2csc(N)n2)nnc1SCC(=O)NCc1ccccc1,1.12
3,O=c1[nH]nc(CNc2ccc(C(F)(F)F)cc2)c2ccccc12,1.92
4,Cc1cc2c(c(=O)n1CCN(C)C)C(c1ccc(Br)cc1)C(C#N)=C(N)O2 (stereo not shown),-58.5
5,Cc1ccc(C)c(N2CCN(C(=O)Cc3c(C(=O)O)[nH]c4ccc(Cl)cc34)CC2)c1,10.1
6,COc1ccccc1CN1CC(C(=O)N2CCCCCCC2)CCC1=O (stereo not shown),3.22
7,O=C1C2Sc3[nH]c(=O)sc3C(c3ccccc3)C2C(=O)N1c1ccccc1 (stereo not shown),-2.84
8,COc1ccc(NC(=O)/C(C#N)=C\c2ccc(OCc3ccc(C(=O)O)cc3)c(OC)c2)cc1,3.69
9,CN1CCN(S(=O)(=O)c2ccc(NC(=S)NC(=O)C(C)(C)C)cc2)CC1,1.03
10,CCOC(=O)Cn1c(=N)n(CCOc2ccc(Br)cc2)c2ccccc21.Cl,-69.5
11,COC(=O)Cc1ccc(NC(=O)c2ccc3c(c2)C(=O)N(Cc2cccnc2)C3=O)cc1,5.83
12,O=C(NCCCN1CCCC1=O)Nc1ccc(F)c(Cl)c1,-1.92
13,CCO.N#CC1=C(N)Oc2c(oc(CO)cc2=O)C1c1ccccc1[N+](=O)[O-] (stereo not shown),-1.44
14,COCc1ccccc1C1=CC(=O)C[C@H](c2ccc(OC)cc2)C1,-12.3
15,Cc1ccc(-c2noc(CCC(=O)NCC3CCN(Cc4cccc(C)c4)CC3)n2)cc1,-63.8
16,COc1cccc(CC2(CO)CCCN(Cc3ccc(C)s3)C2)c1 (stereo not shown),-50.5
17,Cc1ccc(C(=O)NCc2ccco2)cc1S(=O)(=O)Nc1cccc(C)c1C,-32.2
18,O=S(=O)(NC(=NC1CCCCC1)c1ccccc1)c1ccccc1,-14.7
19,Cc1c(C(=O)N2CCCCC2)c(S(=O)(=O)Nc2ccc(F)cc2F)c(C)n1C,21.9
20,O=C(Nc1ccc(S(=O)(=O)NCc2cccnc2)cc1)c1ccco1,10.2
21,CCCCN(C1CCS(=O)(=O)C1)S(=O)(=O)c1ccc(OC)cc1 (stereo not shown),-24.5
22,O=C(CN1CCN(CCC(=O)Nc2ccccc2F)CC1)Nc1ccc(F)cc1,-72.6
